Gli-Sufu block: antagonists of Gli-Sufu signaling. Sufu-KO-LIGHT fibroblasts, Gli luciferase reporter luminescence. inhibition, % at 5 µM. 340,000 tested, 0.74% active. AID 588413;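 active = inhibition above about 55%, limit read from the data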;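 also: 0% = DMSO-treated cells and 100% = wells with medium but no cells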
Mdm2 MdmX PPI: disrupts the human Mdm2-MdmX interaction; 330,000 tested, 3% active; SaOS-2 split-luciferase Mdm2/MdmX complementation, luminescence; O15151+Q00987; AID 485346; inhibition, % at 8 µM;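 active = inhibition of at least 50% at 8 µM in the primary screen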
Target sequence (O15151 whole entry, looked up): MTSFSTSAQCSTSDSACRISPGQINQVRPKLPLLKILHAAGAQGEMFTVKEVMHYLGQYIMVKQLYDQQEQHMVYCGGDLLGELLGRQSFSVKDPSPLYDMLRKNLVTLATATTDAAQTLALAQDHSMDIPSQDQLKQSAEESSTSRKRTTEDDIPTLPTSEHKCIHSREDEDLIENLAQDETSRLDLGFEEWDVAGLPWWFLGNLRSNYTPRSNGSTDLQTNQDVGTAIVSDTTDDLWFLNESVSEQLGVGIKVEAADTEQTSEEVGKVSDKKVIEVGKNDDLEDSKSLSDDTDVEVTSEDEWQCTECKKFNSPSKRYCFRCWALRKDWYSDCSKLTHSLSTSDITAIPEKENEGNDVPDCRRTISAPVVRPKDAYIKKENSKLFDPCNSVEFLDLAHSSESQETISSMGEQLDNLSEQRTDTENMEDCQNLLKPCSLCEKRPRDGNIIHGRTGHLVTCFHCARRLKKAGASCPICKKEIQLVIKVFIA
Target sequence (Q00987 whole entry, looked up): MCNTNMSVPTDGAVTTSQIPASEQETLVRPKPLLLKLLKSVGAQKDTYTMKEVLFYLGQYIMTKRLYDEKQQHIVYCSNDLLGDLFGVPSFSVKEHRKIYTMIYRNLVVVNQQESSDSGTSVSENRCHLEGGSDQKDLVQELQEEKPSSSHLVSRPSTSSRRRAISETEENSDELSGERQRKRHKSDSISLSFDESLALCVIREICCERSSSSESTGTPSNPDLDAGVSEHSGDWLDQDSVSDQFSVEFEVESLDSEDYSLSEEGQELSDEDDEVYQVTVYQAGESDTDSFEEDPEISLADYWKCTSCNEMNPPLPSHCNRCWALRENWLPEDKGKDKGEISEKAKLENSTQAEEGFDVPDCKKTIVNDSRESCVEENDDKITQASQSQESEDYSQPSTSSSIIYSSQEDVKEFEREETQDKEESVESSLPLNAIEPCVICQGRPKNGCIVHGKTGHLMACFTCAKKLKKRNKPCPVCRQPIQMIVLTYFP
PAX8 inh HTS: lowers PAX8-driven luciferase in RMG-I cells; inhibition, % at 12.6 µM; RMG-I TPO-luciferase reporter, SteadyGlo, 24 h; 360,000 tested, 1.2% active;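 active = mean replicate inhibition at least 60% with every replicate also reaching 60%; inconclusive = only one of the two criteria is met; inactive = mean below 60% and not all replicates reaching 60%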;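 also: luciferase light reporting Pax8 driven TPO promoter activity; plate controls were median of neutral control wells for no effect and mitoxantrone controls for full effect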
Shn3 inh set2: inhibitors of Schnurri-3 3'UTR reporter in osteoblasts; inhibition, % at 12.5 µM; 360,000 tested, 0.52% active; AID 588674; Clone20 osteoblast Shn3 3'UTR firefly luciferase, 24 h;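 active = mean inhibition of at least 75% with every replicate also reaching 75%; inconclusive = mean inhibition at least 75% but some replicate below; inactive = mean inhibition below 75%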;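 also: 0% = median of neutral control wells and 100% = pilot-screen positive control compound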
Beta cell apopt: blocks beta cell apoptosis; protection from apoptosis, % (no concentration beside the values); 300,000 tested, 0.8% active; AID 435005; INS-1E cytokine-induced death, ATP luminescence, 48 h; percent of positive-control rescue, neutral wells zero;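 active = Every replicate reaches about 75%, or at least half do and their mean reaches it too, limit read from the data; inconclusive = At least half of replicates reach the limit but their mean does not; inactive = Under half of replicates reach the limit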;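 also: 0% = cytokine-treated negative control wells and 100% = positive control rescue; higher means more ATP so stronger rescue from cytokine killing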
CSC inhib: cancer stem cell inhibition; 300,000 tested, 1.1% active; AID 2717; cancer stem cell-like cells viability, luminescence; inhibition, % at 7.5 µM; in the data active = inhibition above about 75%; inconclusive = no clear call, values can overlap the other calls; tested in HMLE shEcad cells
* hit, by the source's call; ? = inconclusive; nt = no result given. In the library only some 4% were active in any assay of this set; here they are far more common.

SMILES	Gli-Sufu block	Mdm2 MdmX PPI	PAX8 inh HTS	Shn3 inh set2	Beta cell apopt	CSC inhib
COc1ccc2sc(-c3ccccc3OC)c(-c3ccc(OCCN(C)C)cc3)c2c1	2	11	12	20	nt	nt
CCCNC(=O)c1ccc2c(=O)c(O)c(-c3ccc(Cl)c([N+](=O)[O-])c3)[nH]c2c1	0	36	49	15	79*	-16
CC(O)CC(C(=O)NNc1ccccc1)C(=O)NNc1ccccc1 (stereo not drawn)	-5	-24	-12	-7	nt	92*
CC(=O)Nc1ccc(-c2csc(NC(=O)c3ccc(C)o3)n2)cc1	-19	6	nt	3	-1	-4
CO[C@@H]1CN(C)C(=O)c2ccc(NC(=O)C3CC3)cc2OC[C@@H](C)N(C(=O)c2cccnc2)C[C@@H]1C	nt	nt	3	nt	nt	nt
COc1ccc(NC(=O)Nc2ccc3c(c2)CC(=O)N([C@@H](C)CO)C[C@@H](C)[C@@H](CN(C)Cc2ccc(Oc4ccccc4)cc2)O3)cc1	nt	nt	98*	nt	nt	nt
C(=C\c1ccc2ccccc2n1)/c1ccccc1	-81	-84	-7	43	13	24
CC1CC/C(=C\c2ccc3c(c2)OCO3)C(=O)/C1=C/c1ccc2c(c1)OCO2 (stereo not drawn)	17	26	-3	14	5	81*
CCOc1cc(/C=N\NC(=O)c2ccc(NC(=O)CC)cc2)ccc1OC(=O)c1ccccc1	-2	19	nt	95*	nt	30
CC(C)(C)c1ccc(-n2ncc3c2CCCC3NC(=O)CCN2CCCC2=O)cc1 (stereo not drawn)	nt	12	5	88*	40	16
COc1cc2c(cc1NC(=O)CN(C)Cc1cccc(OC)c1OC)oc1ccccc12	46	17	-3	18	-8	99*
C[C@@H]1CN([C@H](C)CO)S(=O)(=O)c2ccc(C#Cc3ccncc3)cc2O[C@H]1CN(C)C(=O)C1CCCCC1	nt	nt	78*	nt	nt	nt
CCOC(=O)c1sc(=S)n(C)c1NC(=O)c1ccccc1Cl	-5	-3	76*	14	-1	-8
COc1ccccc1S(=O)(=O)N(C)C[C@@H]1Oc2cc(C#CCC3CCCC3)ccc2S(=O)(=O)N([C@@H](C)CO)C[C@H]1C	nt	nt	73*	nt	nt	nt
Cn1c(/C=C/c2ccccc2)nc2ccccc21	-127	-61	79*	-17	43	51
CCCNC(=O)C[C@@H]1CC[C@H]2[C@H](COc3ccc(NC(=O)c4cccc(C(F)(F)F)c4)cc3C(=O)N2C)O1	nt	nt	20	nt	nt	nt
CCCNC(=O)[C@H]1[C@H](CO)[C@H]2Cn3c(ccc(-c4ccccc4)c3=O)[C@H]2N1C(=O)c1ccccc1F	nt	nt	-4	nt	nt	nt
O=C(Nc1nccs1)c1ccc(COc2ccccc2Cl)o1	-24	7	-60	30	-2	81*
O=C(Nc1ccc(Br)c2ccccc12)c1ccc2ccccc2c1O	39	nt	-12	54	50	108*
CCC(=O)N1CC[C@@H]2[C@H](CO)Nc3ccc(-c4ccc(C(=O)N(C)C)cc4)cc3[C@@H]21	nt	nt	8	nt	nt	nt
Cc1ccc(S(=O)(=O)Nc2ccc3c(c2)CC(=O)N([C@@H](C)CO)C[C@@H](C)[C@H](CN(C)Cc2ccc(Cl)c(Cl)c2)O3)cc1	nt	nt	92*	nt	nt	nt
CCC(=O)N1C[C@H](C)[C@H](OC)CN(C)C(=O)c2cc(NC(=O)c3ccc(F)cc3)ccc2OC[C@H]1C	nt	nt	2	nt	nt	nt
O=C(Nc1nc2c(F)cc(F)cc2s1)c1ccc([N+](=O)[O-])o1	-33	-29	11	-75	24	96*
COc1ccc(/C(C)=N/N2C(=O)c3ccccc3NC2c2ccc(O)c(OC)c2)cc1 (stereo not drawn)	-13	-7	-46	-20	-1	-7
C[C@H](CO)N1C[C@H](C)[C@@H](CN(C)C(=O)NC2CCCC2)Oc2ncc(-c3ccccc3)cc2C1=O	nt	nt	-4	nt	nt	nt
SMILES	Gli-Sufu block	Mdm2 MdmX PPI	PAX8 inh HTS	Shn3 inh set2	Beta cell apopt	CSC inhib
CC(C)(C)[Si](C)(C)OC[C@@H]1[C@H]2c3ccccc3O[C@]1(C)NC(=S)N2C(=O)c1ccccc1	nt	nt	95*	nt	nt	nt
CCCn1c(=O)c(C(=O)NNC(=O)c2ccc(Cl)cc2Cl)c(O)c2ccccc21	-8	47	-1	-14	-3	29
COc1ccc(NS(=O)(=O)c2ccc(O)c(NC(=O)c3cc4c(C)nn(-c5ccc(F)cc5)c4s3)c2)cc1	11	22	nt	41	12	114*
O=C(/C=C/c1c(F)cccc1Cl)NCc1ccco1	-17	-1	-66	-42	-4	-3
Cc1ccc(NC(=O)c2ccc([N+](=O)[O-])o2)cc1S(=O)(=O)N1CCOCC1	14	18	84*	60	94*	2
COc1cc(NC(=O)c2ccc([N+](=O)[O-])o2)ccc1NC(=O)c1ccco1	13	41	90*	68	18	45
Cc1cc(C)cc(Nc2ccc([N+](=O)[O-])nc2[N+](=O)[O-])c1	0	-19	nt	-27	-2	-3
COc1ccc(S(=O)(=O)Nc2ccc3c(c2)CC(=O)N([C@H](C)CO)C[C@H](C)[C@@H](CN(C)Cc2ccc(-c4ccccc4)cc2)O3)cc1	nt	nt	76*	nt	nt	nt
COc1ccc(-c2cc(C(=O)N3CCN(c4ccccc4O)CC3)c3ccccc3n2)cc1	-30	19	-90	-109	9	18
COc1ccc(CN(C)C[C@H]2OCCCC[C@@H](C)Oc3ccc(N(C)C)cc3C(=O)N([C@H](C)CO)C[C@@H]2C)cc1	nt	nt	-4	nt	nt	nt
CCOC(=O)c1ccc(NC(=O)c2nc(S(=O)(=O)Cc3ccccc3)ncc2Cl)cc1	8	49	22	96*	78*	103*
CCC(C)c1ccccc1NC(=O)COC(=O)c1ccc2[nH]c3c(c2c1)CCCC3 (stereo not drawn)	5	40	7	15	7	107*
O=c1cc(Nc2ccc3c(c2)OCO3)[nH]c(=O)n1-c1ccc(Br)cc1	-8	10	nt	8	6	4
CC(C)NC1(C(N)=O)CCNCC1	4	nt	7	87*	nt	nt
COC(=O)c1ccc(CN2CC(=O)N3[C@@H](CO)[C@H](c4ccc(-c5ccccc5F)cc4)[C@@H]3C2)cc1	nt	nt	7	nt	nt	nt
C[C@@H]1CCCCO[C@@H](CN(C)Cc2ccccc2)[C@@H](C)CN([C@@H](C)CO)C(=O)c2cc(NS(=O)(=O)c3ccc(Cl)cc3)ccc2O1	nt	nt	76*	nt	nt	nt
